HCMV antiviral – inhibitors of human cytomegalovirus; HFF cells, HCMV-luciferase reporter, 72 h; active compounds read low; activity change, negative = inhibition, % at 57.5 µM; 410,000 compounds, 4.5% hits; AID 1259415; in the data active means activity change below about -60%; inconclusive means no clear call, values can overlap the other calls; inactive means above about -39%
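Human foreskin fibroblasts infected with luciferase-reporter HCMV at MOI 1 PFU/cell, compounds at two doses. Luciferase measured 72 h post infection; normalized to buffer-only basal and Salinomycin (10uM) controls.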
FMDV inh – foot and mouth disease virus antiviral activity; FMDV antiviral cell-based qHTS; Potency, µM (highest dose often 57.9 µM), without a hit: top-dose activity change, negative = inhibition, usual class: inhibitors; 410,000 compounds, 1.2% hits; AID 1159524; calls by dose curve; tested in HEK293T cells; further: read-out not given here; potency means the concentration at half of the fitted maximal effect; nearly all actives have a fitted effect of over 45% in size
Sm TGR block – S. mansoni TGR enzyme inhibition; Q962Y6; purified TGR, DTNB reduction, TNB absorbance 405 nm; Potency, µM (series often up to 114 µM), for inactives: top-dose activity change, negative = inhibition, actives largely listed as inhibitors; 360,000 compounds, 3% hits; AID 485364; further: potency means the concentration at half of the fitted maximal effect; nearly all actives have a fitted effect of over 60% in size
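TGR 20 nM + NADPH 100 uM (dispensed conc.), cpd preinc 15 min RT; start with NADPH (500 uM addition) then DTNB (15 mM addition). Kinetic TNB absorbance, 405 nm filter. Four-parameter Hill fit across titration.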
Giardia FBPA inh – blocks Giardia fructose-bisphosphate aldolase activity. A8B2U2. purified Giardia FBPA. Potency, µM (series often up to 59.6 µM), without a hit: top-dose activity, negative = inhibition, usual class: inhibitors. 290,000 compounds, 0.71% hits; further: potency means the concentration at half of the fitted maximal effect; nearly all actives have a fitted effect of over 55% in size
Target sequence (A8B2U2 whole entry, looked up): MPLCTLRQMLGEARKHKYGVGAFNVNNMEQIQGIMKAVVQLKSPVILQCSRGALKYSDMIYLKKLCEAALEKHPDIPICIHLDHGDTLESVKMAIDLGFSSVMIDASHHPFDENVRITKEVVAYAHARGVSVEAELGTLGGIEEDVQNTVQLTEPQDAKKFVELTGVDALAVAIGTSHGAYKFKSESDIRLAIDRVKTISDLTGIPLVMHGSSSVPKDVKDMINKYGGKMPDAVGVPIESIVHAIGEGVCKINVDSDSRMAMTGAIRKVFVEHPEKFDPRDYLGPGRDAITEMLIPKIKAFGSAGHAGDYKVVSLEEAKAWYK
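40 nM FBPA preincubated 10 min at RT with compound (up to 57.5 uM final), then substrate plus GAPDH/TPI/NAD/arsenate coupling and diaphorase/resazurin added. Fluorescence read after 20 min at RT, 525/598 nm.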
RE007 growth inh – less growth of the S. pombe RE007 Vpr strain | S. pombe RE007 Vpr strain, BacTiter-Glo ATP luminescence, 24 h | Potency, µM (doses to about 92.2 µM), without a hit: at the highest dose activity change, negative = less growth, usual class: inhibitors | 360,000 compounds, 0.21% hits | AID 651644; active means well fitted falling curve with a large enough effect; inconclusive means small, poorly fitted or top-dose-only effect; inactive means no such curve, though single readings can be large or run the other way; further: potency means the concentration at half of the fitted maximal effect; nearly all actives have a fitted effect of over 50% in size
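Fission yeast RE007 carrying one integrated HIV-1 vpr copy, seeded at OD 0.01 in PMG+AL medium with 23 nL pinned compound. Grown 24 h at 30 degrees; viability read by BacTiter-Glo luminescence after 5 min.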
TbPYK inhibitor – inhibitors of Trypanosoma brucei pyruvate kinase. TbPYK enzyme, Kinase-Glo Plus ATP luminescence, 45 min. Potency, µM (top dose mostly 76.8 µM), for the others: at the highest dose activity, negative = inhibition, most hits filed as inhibitors. 410,000 compounds, 0.12% hits. AID 624173; further: potency means the concentration at half of the fitted maximal effect; nearly all actives have a fitted effect of over 50% in size
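Enzyme and substrate buffer are dispensed first and compound is pin-transferred. ADP at 130 uM final then starts the reaction, which runs 45 min at room temperature. Detection reagent is added for 10 min before luminescence is imaged.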
* hit, by the source's call; ? = inconclusive; . = no result given; [ ] = remark or other dose. The list is not random: actives were taken first. Their share in the collection is about 7.7%. Unless noted, the call rests on the fitted dose curve; in most records, active means well fitted curve in the direction sought with a large enough effect; inconclusive means small, poorly fitted or top-dose-only effect, or another doubt; inactive means no such curve, though single readings can be large; an effect the other way counts as inactive or inconclusive. On the % scale 0 is the no-effect control and ±100 the full control effect.

SMILES	HCMV antiviral	FMDV inh	Sm TGR block	Giardia FBPA inh	RE007 growth inh	TbPYK inhibitor
Cc1ccc(-c2cc(C(=O)N3CC(C)CC(C)C3)c3ccccc3n2)o1 (configuration not stated)	3	-3%	22µM*	14%	1%	?
Cc1ccc(C(NC(=O)NC(C)c2ccccc2)C(Cl)(Cl)Cl)cc1F (configuration not stated)	-100*	?	-4%	-5%	-4%	1%
COc1cccc(CN2CCC(n3nccc3NC(=O)CCOc3ccccc3)CC2)c1	-25	14%	-3%	.	9%	0%
COc1ccc2nc3cc(Cl)ccc3c(Nc3cc(CN4CCCC4)c(O)c(CN4CCCC4)c3)c2n1	-100*	.	0%	-4%	.	.
COc1ccc(NC(=S)Nc2ccc3snnc3c2)cc1	-9	53%	16µM*	?	4%	-12%
COc1ccc(CC(=O)Nc2cccc(SC)c2)cc1OC	-66*	?	?	0%	0%	-15%
Cc1nn(CCC(=O)Nc2ccccc2Br)c(=O)c2nn(-c3ccccc3)c(C)c12	46	-20%	7%	.	.	-9%
COc1ccccc1-c1ccnc(-n2ncc(C(=O)N(C)C(C)c3ccon3)c2C2CC2)n1 (configuration not stated)	.	47%	.	.	.	.
CCOc1ccc(NC(=O)CC2C(=O)N(c3ccc(C)cc3)C(=O)N2CCC2=CCCCC2)cc1 (configuration not stated)	6	-13%	4%	.	.	-3%
O=C(Cn1c(=O)oc2cc(S(=O)(=O)N3CCCCC3)ccc21)NCc1ccc(F)cc1	-12	0%	-8%	.	.	-5%
Cc1csc2c(N3CCN(S(=O)(=O)c4ccc(Cl)cc4)CC3)ncnc12	24	-28%	-1%	7%	3%	2%
O=S1(=O)N[C@H](c2ccccc2)COc2cc(Br)ccc21	-6	.	.	.	.	.
COc1ccc(CCn2c(=N)c(C(=O)NCCN3CCOCC3)cc3c(=O)n4cccc(C)c4nc32)cc1OC	-95*	-21%	3%	.	-6%	1%
CC(NCC(O)COc1ccc2ccccc2c1)c1ccccc1 (configuration not stated)	-84*	-20%	6%	?	-7%	32%
CCc1nc(N)c(C#N)c(-c2ccco2)c1C	-5	-10%	0%	-5%	0%	3%
CN(Cc1ccco1)c1ncnc2ccc(-c3cccc(C#N)c3)cc12	.	-18%	.	?	.	.
COc1ccc(NC(=S)N2CCN(S(=O)(=O)c3ccc(C)cc3)CC2)cc1	-61*	53%	-10%	-8%	8%	-7%
O=C(CN(CC(=O)Nc1ccc(F)cc1)CC(=O)Nc1ccc(F)cc1)Nc1ccc(F)cc1	52	.	.	.	.	.
Cc1ccc(N2NC3(CCN(C(N)=O)CC3)NC2=O)cc1	24	-2%	40µM*	-6%	39%	-8%
CCc1ccc(C(=O)Nc2ccc(OC)c(S(=O)(=O)N3CCOCC3)c2)cc1	-89*	?	13%	1%	0%	-4%
COCc1cc(C)nc2sc3c(c12)NC(c1ccc(O)cc1)N(c1ccc(C)cc1)C3=O (configuration not stated)	35	-10%	-3%	.	.	-6%
O=C(c1ccc(COc2ccc(Cl)cc2)o1)N1CCN(Cc2ccc3c(c2)OCO3)CC1	-33	.	-22%	0%	9%	-7%
CCOC(=O)CCCCC(=O)c1[nH]c(=O)[nH]c1Cn1cnc2ccccc21	47	13%	16µM*	1%	-2%	1%
COc1cccc(N2CCN(C(=O)c3ccc4c(Cl)c5c(nc4c3)CCCC5)CC2)c1	-75*	?	-1%	.	.	-8%
OCCNC(=S)Nc1ccc(Cl)c(Cl)c1	12	13%	-12%	-3%	21%	-12%
SMILES	HCMV antiviral	FMDV inh	Sm TGR block	Giardia FBPA inh	RE007 growth inh	TbPYK inhibitor
CCOc1cc(C2C3=C(CCCC3=O)NC3=C2C(=O)CCC3)cc(Cl)c1O	13	28%	-10%[11.4 µM]	?	-1%	2%
O=C([C@@H]1C[C@@H](Sc2nc3ccccc3[nH]2)CN1Cc1c(F)cccc1F)N1CCOCC1	.	-14%	.	.	.	.
CCC(=O)Nc1sc2c(c1C#N)CCC2	5	7%	-16%	1%	-9%	-15%
C#CCOCCOCCOCCNc1nc(N2CCN(C(=O)[C@H](CCC(=O)O)n3cc(C(N)CO)nn3)CC2)nc(N2CCN(C(=O)[C@H](CCC(=O)O)n3cc(C(N)[C@H](C)CC)nn3)CC2)n1 (some centres not stated)	.	-4%	28µM*	-15%	11%	-8%
CC(C)(C)CC(=O)Nc1nnc(C(F)(F)F)s1	-19	-8%	-12%	-12%	5%	-28%
CC1CCN(CCC(=O)Nc2ccc(Br)cc2)CC1	-68*	.	.	.	5%	-3%
CCn1cc(C(=O)NCc2ccccc2OC)c(=O)c2cc(S(=O)(=O)N3CCCCCC3)ccc21	-17	-13%	-12%	.	.	-7%
Cc1nn(-c2ccccc2)c(C)c1NC(=O)COc1cc(F)ccc1[N+](=O)[O-]	?	25µM*	.	.	-14%	-6%
O=C(Oc1ccc2c(=O)c(Cl)coc2c1)c1cccnc1	0	8%	32µM*	4%	-6%	-2%
CCc1cccc(C)c1NC(=O)NC1COc2ccccc2C1 (configuration not stated)	12	-19%	8%	.	.	-6%
Nc1nonc1-c1nc2ccccc2n1CC(=O)N/N=C/c1ccc(-c2cccc(C(=O)O)c2)o1	-27	11%	50µM*	-14%	-2%	-18%
Cc1cc(=O)[nH]c(N/N=C/c2ccc(OC(=O)c3cccnc3)cc2)n1	-65*	-3%	-4%	0%	-17%	5%
COC(=O)c1ccccc1NC(=O)Cn1c(=O)n(CCCC(=O)NCc2ccccc2Cl)c(=O)c2ccccc21	21	-24%	22%	.	.	1%
CCc1ccc(C(=O)C(C)OC(=O)C2COc3ccccc3O2)cc1 (configuration not stated)	-98*	-7%	-1%	0%	?	-7%
CCOC(=O)c1c(C)[nH]c(C)c1S(=O)(=O)N(C)CC(=O)NCc1ccc(Cl)cc1	-3	-15%	22%	.	.	1%
COC(=O)c1ccc(C[n+]2ccccc2)cc1	2	-13%	-9%	9%	-2%	2%
OC[C@@H](O)C(O)[C@H](O)CO	.	0%	.	.	.	.
COCCCNC(=O)c1ccc(C2SCC(=O)N2Cc2ccco2)cc1 (configuration not stated)	-18	0%	?	6%	1%	-3%
Cc1ccc2c(CC(=O)N3CCN(c4cccc(Cl)c4)CC3)coc2c1C	8	?	7%	.	.	2%
COc1ccc(CCNc2c(C)c(C)nc3ncnn23)cc1	-89*	?	3%	-15%	20%	-3%
COc1cc(CC(=O)Nc2cccc(C(F)(F)F)c2)cc(OC)c1OC	-71*	?	2%	13%	-17%	3%
CCOc1ccc(-c2nnc(SCC(=O)NCc3ccccc3Cl)o2)cc1	7	-11%	20µM*	.	.	2%
CC(=O)Nc1ccc(S(=O)(=O)N(C)C2CCN(C)CC2)cc1	-27	-11%	-18%	-5%	0%	-2%
